Holding throughout (assay): qHTS profiling for inhibitors of Plasmodium falciparum proliferation (AID 504749); further: nearly all actives have a fitted effect of over 60% in size
Holding throughout (details): P. falciparum in erythrocytes, SYBR Green DNA, 72 h; series mostly up to 28.7 µM

One assay deals with 7G8. The gist of the method: (§1)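 Three-day growth assay of blood-stage parasites in erythrocytes (0.3% parasitemia, 2.5% hematocrit) at 37 C, 5% CO2, quantified by SYBR Green DNA staining after overnight detergent lysis.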
For another assay, the system named is AA1029. The gist of the method:
as §1

In the next assay the test system is AS120. An outline of the steps:
as §1

For the next assay, the system named is ATS189. The gist of the method: as §1
Another assay deals with ATS95. An outline of the steps:
as §1

The subject of a further assay is C2A. The gist of the method:
as §1

The subject of another assay is CP185. An outline of the steps:
as §1

For another assay, the system named is CP191. An outline of the steps:
as §1

For another assay, the system named is CP215. An outline of the steps:
as §1

Another assay relates to CP217. An outline of the steps: as §1
Another assay relates to CP237. The gist of the method: as §1
In a further assay the test system is CP238. An outline of the steps:
as §1

For a further assay, the system named is CP247. An outline of the steps: as §1
The next assay concerns CP250. An outline of the steps: as §1
The test system of a further assay is CP252. The gist of the method:
as §1

A further assay relates to CP192. An outline of the steps:
as §1

A further assay has as its system CP194. The gist of the method:
as §1

For another assay, the system named is CP201. The gist of the method: as §1
A further assay relates to CP203. An outline of the steps: as §1
A further assay deals with CP211. The gist of the method:
as §1

Results filed as inconclusive are left out. Active and inactive are the calls of the source. The call rests on the fitted dose curve; in most records, active means well fitted inhibition curve with a large enough effect; inconclusive means small, poorly fitted or top-dose-only effect; inactive means flat fitted curve, though single readings scatter.
Potency means the concentration at half of the fitted maximal effect.

`OCCOCCOCCO`: the Potency entry in the assay on 7G8, in the assay with AA1029, with AS120, in the assay with ATS189, in the assay on ATS95 and with C2A was “inactive” throughout. For the same compound, the Potency entry with CP185, with CP191, in the assay on CP217, in the assay with CP237, in the assay on CP238 and in the assay with CP247 was “inactive” throughout. The Potency entry with CP250 and in the assay on CP252 was “inactive” each time. Also, in the assay on CP215, the Potency is 16.9 µM (active).
As to `CCCc1nc(C(C)(C)O)c(C(=O)OCc2oc(=O)oc2C)n1Cc1ccc(-c2ccccc2-c2nn[nH]n2)cc1`, the Potency result in the assay with 7G8, with AA1029, with AS120, with ATS189, with ATS95 and in the assay with C2A was “inactive” each time. In addition, the Potency entry in the assay on CP185, in the assay on CP191, in the assay with CP192, in the assay on CP194, with CP201 and in the assay with CP203 was “inactive” each time. The Potency entry in the assay with CP211, in the assay on CP217, with CP237, with CP238, with CP247 and with CP250 was “inactive” throughout. The Potency result in the assay with CP252 was “inactive”.
`Cc1ncc[nH]1`: the Potency result in the assay with 7G8, with AA1029, in the assay on AS120, in the assay with ATS189, in the assay with ATS95 and with C2A was “inactive” each time. In addition, the Potency entry in the assay with CP185, in the assay on CP191, with CP192, in the assay with CP194, in the assay with CP201 and in the assay on CP203 was “inactive” in each case. Also, the Potency entry in the assay with CP211, in the assay on CP217, in the assay on CP237, in the assay with CP238, in the assay with CP247 and in the assay with CP250 was “inactive” in each case. In addition, the Potency result with CP252 is “inactive”.
Regarding `CCOC(=O)c1c[nH]c2cc(OCC(C)C)c(OCC(C)C)cc2c1=O`, the Potency in the assay on 7G8 is 0.0708 µM (active); in the assay on AA1029, 0.0794 µM (active); with AS120, 0.0447 µM (active); in the assay on ATS189 it was 0.0631 µM (active); with ATS95, 0.0891 µM (active); in the assay with C2A, 0.199 µM (active). Besides, the Potency in the assay with CP185 is 0.1 µM (active); in the assay with CP191 it was 0.0501 µM (active); in the assay with CP211, 0.0536 µM (active); with CP217, 0.0708 µM (active); with CP237 it was 0.0794 µM (active); in the assay with CP238 it was 0.126 µM (active). The Potency with CP247 is 0.0794 µM (active); with CP250, 0.0794 µM (active); in the assay with CP252 it was 0.0891 µM (active).
Consider `CC12CCC(C1)C(C)(C)C2=O` (stereo not given), for which the Potency entry in the assay with 7G8, with AA1029, in the assay on AS120, with ATS189, in the assay on ATS95 and with C2A was “inactive” in each case. The Potency entry with CP185, in the assay on CP191, in the assay with CP192, with CP194, with CP201 and with CP211 was “inactive” in each case. Also, the Potency result in the assay on CP215, in the assay on CP217, in the assay with CP237, in the assay with CP238, in the assay with CP247 and in the assay on CP250 was “inactive” each time. Further, in the assay on CP252, the Potency entry was “inactive”.
For the compound `COc1ccc(-c2noc(CC(=O)O)c2-c2ccc(OC)cc2)cc1`, the Potency entry in the assay with 7G8, with AA1029, with AS120, in the assay with ATS189, in the assay on ATS95 and in the assay with C2A was “inactive” each time. Besides, the Potency entry in the assay with CP185, in the assay with CP191, in the assay with CP192, with CP194, in the assay with CP201 and in the assay on CP211 was “inactive” each time. Further, the Potency entry in the assay on CP215, in the assay on CP217, with CP237, in the assay on CP238, in the assay with CP247 and with CP250 was “inactive” in each case. For the same compound, in the assay on CP252, the Potency entry is “inactive”.
Regarding `COc1cc(C)c(/C=C/C(C)=C/C=C/C(C)=C/C(=O)O)c(C)c1C`, the Potency result in the assay with 7G8, with AA1029, in the assay with AS120, in the assay with ATS189, with ATS95 and in the assay with C2A was “inactive” in each case. Also, the Potency result in the assay with CP185, with CP191, with CP192, with CP194, in the assay on CP201 and with CP203 was “inactive” throughout. Moreover, the Potency result with CP211, in the assay on CP217, in the assay on CP237, with CP238, with CP247 and in the assay with CP250 was “inactive” each time. In addition, the Potency result with CP252 was “inactive”.
With `O.O.O.O.O.O.O.O=S(=O)([O-])[O-].[Co+2]`, the Potency in the assay with 7G8 was 2.82 µM (active); in the assay on AA1029 it was 8.91 µM (active); with AS120, 5.01 µM (active); with ATS189, 11.2 µM (active); with ATS95, 5.01 µM (active); in the assay on C2A, 12.6 µM (active). In addition, the Potency was 12.6 µM (active) in the assay on CP185; 8.91 µM (active) in the assay with CP191; 7.57 µM (active) in the assay with CP194; 7.57 µM (active) in the assay with CP201; 6.75 µM (active) in the assay on CP203; 9.53 µM (active) in the assay with CP211. The Potency in the assay on CP217 was 11.2 µM (active); in the assay on CP238, 7.94 µM (active); in the assay on CP247, 11.2 µM (active); in the assay on CP250, 11.2 µM (active); with CP252, 11.2 µM (active).
With `O=P(O)(O)CP(=O)(O)O`, the Potency entry with 7G8, in the assay with AA1029, with AS120, in the assay on ATS189, in the assay on ATS95 and in the assay with C2A was “inactive” in each case. The Potency entry with CP192, in the assay on CP194, with CP201, in the assay on CP203, in the assay with CP211 and with CP215 was “inactive” each time. In addition, the Potency result in the assay with CP217, with CP237, with CP238, in the assay with CP247, in the assay on CP250 and in the assay with CP252 was “inactive” each time.
On to `CC[C@H]1OC(=O)[C@H](C)[C@@H](O[C@H]2C[C@@](C)(OC)[C@@H](O)[C@H](C)O2)[C@H](C)[C@@H](O[C@@H]2O[C@H](C)C[C@H](N(C)C)[C@H]2O)[C@](C)(O)C[C@@H](C)CN(C)[C@H](C)[C@@H](O)[C@]1(C)O`, for which the Potency with 7G8 was 12.6 µM (active); in the assay with AA1029 it was 4.47 µM (active); in the assay on AS120, 5.01 µM (active); in the assay on ATS189 it was 12.6 µM (active); with ATS95, 7.94 µM (active); in the assay on C2A, 4.47 µM (active). Also, the Potency in the assay with CP185 is 5.01 µM (active); with CP217 it was 5.62 µM (active); in the assay with CP237, 5.01 µM (active); with CP238 it was 5.62 µM (active); in the assay on CP252 it was 4.47 µM (active).
Take `COc1cc(NCCCC(C)N)c2ncccc2c1` (stereo not given): the Potency is 0.224 µM (active) in the assay on 7G8; 12.6 µM (active) in the assay with AA1029; 3.16 µM (active) in the assay on AS120; 11.2 µM (active) in the assay on ATS189; 11.2 µM (active) with ATS95; 10 µM (active) in the assay on C2A. Also, the Potency was 11.2 µM (active) in the assay on CP185; 5.01 µM (active) with CP191; 7.57 µM (active) in the assay with CP194; 7.57 µM (active) with CP203; 8.49 µM (active) with CP215; 11.2 µM (active) with CP217. Further, the Potency with CP237 is 7.08 µM (active); in the assay with CP238, 11.2 µM (active); in the assay with CP247, 4.47 µM (active); in the assay with CP250, 5.62 µM (active); with CP252, 11.2 µM (active).
For the compound `CCCCC[C@H](O)/C=C/[C@@H]1[C@H]2C/C(=C/CCCC(=O)O)O[C@H]2C[C@H]1O`, the Potency result in the assay with 7G8, with AA1029, in the assay with AS120, in the assay with ATS189, with ATS95 and in the assay on C2A was “inactive” in each case. Further, the Potency result in the assay on CP185, in the assay on CP191, with CP192, with CP194, in the assay with CP201 and in the assay on CP211 was “inactive” in each case. Further, the Potency entry in the assay on CP215, in the assay with CP217, with CP237, in the assay on CP238, with CP247 and in the assay on CP250 was “inactive” throughout. Moreover, the Potency entry with CP252 is “inactive”.
On to `NC(=S)N=Nc1ccc(NN=C(N)N)cc1`, for which the Potency in the assay with 7G8 was 10 µM (active); in the assay on AA1029, 12.6 µM (active); in the assay on AS120, 12.6 µM (active); with ATS189, 10 µM (active); with ATS95 it was 10 µM (active); in the assay with C2A it was 5.62 µM (active). Further, the Potency with CP185 was 11.2 µM (active); in the assay with CP191 it was 4.47 µM (active); with CP192, 8.49 µM (active); with CP194, 7.57 µM (active); in the assay on CP203 it was 12 µM (active); in the assay with CP211, 7.57 µM (active). Also, the Potency with CP215 was 7.57 µM (active); in the assay with CP217, 12.6 µM (active); with CP237, 10 µM (active); in the assay with CP238, 11.2 µM (active); with CP247 it was 11.2 µM (active); in the assay on CP252, 8.91 µM (active).

The values are drawn from PubChem BioAssay (NCATS).
